{"source": "PubChem BioAssay AID777", "about": "(Sanford-Burnham Center for Chemical Genomics, 2007)", "note": "Out of some 96,000 compounds screened, about 19,000 (20%) were called active. Not all results are given here. Unmarked numbers belong to inactive results.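 The calls were made as follows: active = blocking of liver enzyme CYP2C9 beyond about 50% at 5 µM (limit read from the data); inactive = the rest.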"}
{"target": "Cytochrome P450 2C9 (Homo sapiens) (UniProt P11712)", "sequence (P11712 whole entry, looked up)": "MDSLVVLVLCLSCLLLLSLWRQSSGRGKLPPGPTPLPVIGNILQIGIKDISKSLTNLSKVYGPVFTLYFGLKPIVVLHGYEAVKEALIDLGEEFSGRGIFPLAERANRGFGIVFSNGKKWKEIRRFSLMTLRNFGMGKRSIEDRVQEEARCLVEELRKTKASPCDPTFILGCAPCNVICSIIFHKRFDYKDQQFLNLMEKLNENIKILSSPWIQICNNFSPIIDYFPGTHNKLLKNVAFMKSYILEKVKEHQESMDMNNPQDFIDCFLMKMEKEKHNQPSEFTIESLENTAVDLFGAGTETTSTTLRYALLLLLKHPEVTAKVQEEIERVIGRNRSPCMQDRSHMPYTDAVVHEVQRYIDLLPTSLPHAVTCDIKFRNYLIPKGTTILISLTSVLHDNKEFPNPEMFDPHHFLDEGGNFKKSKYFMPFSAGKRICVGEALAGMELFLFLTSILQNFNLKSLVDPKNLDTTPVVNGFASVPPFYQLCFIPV", "experiment": "blockers of cytochrome P450 2C9 activity – biochemical, luminescence, ADME assay, primary screen (AID 777)", "conditions": "CYP2C9 Supersomes, luciferin-H conversion, at 5 µM, active compounds read high"}
{"compound": "CC(C)Oc1ccc(CCc2n[nH]c(=S)n2Cc2ccccc2)cc1", "inhibition": "16.2%"}
{"compound": "O=C(Nc1ccc(Cl)cc1)OCc1cc(-c2ccccc2)on1", "inhibition": "64.4% (active)"}
{"compound": "O=C(c1cccc(C(=O)N2CCN(c3ccc(F)cc3)CC2)c1)N1CCN(c2ccc(F)cc2)CC1", "inhibition": "84.6% (active)"}
{"compound": "CCOCCCN1C(=O)CN(C2CCCCC2)C(=O)C1c1ccc(OCC)c(OC)c1", "note": "(stereo not given)", "inhibition": "15.3%"}
{"compound": "Cc1cc(NC(=O)c2cccc(N3C(=O)CCC3=O)c2)no1", "inhibition": "3.5%"}
{"compound": "CCOc1cccc(-n2nnnc2-c2ccc(OC)cc2)c1", "inhibition": "91.4% (active)"}
{"compound": "Cc1ccc(-c2nc(COC(=O)c3c(C)noc3C)cs2)cc1", "inhibition": "28%"}
{"compound": "Nc1ccc(Nc2ccccc2)cc1", "inhibition": "12.1%"}
{"compound": "O=C(Oc1cccnc1)c1cc2ccccc2oc1=O", "inhibition": "30.1%"}
{"compound": "COc1ccc(C(=O)CSc2n[nH]c(N)n2)cc1", "inhibition": "2.8%"}
{"compound": "c1cnc(NC2C3CC4CC(C3)CC2C4)nc1", "note": "(stereo not given)", "inhibition": "25.9%"}
{"compound": "COC(=O)Nc1ccc(S(=O)(=O)N(C)CC(F)(F)C(F)F)cc1", "inhibition": "59.2% (active)"}
{"compound": "COC(=O)c1ccc(OCC(=O)NC(C)(C)C)cc1", "inhibition": "14.1%"}
{"compound": "COc1ccccc1N1CCN(C(=O)Cn2nnc(-c3cccs3)n2)CC1", "inhibition": "47.2%"}
{"compound": "CC(C)Cn1c(CN(Cc2ccccc2)Cc2ccccc2)nc2c1c(=O)n(C)c(=O)n2C", "inhibition": "72.2% (active)"}
{"compound": "Oc1c(C=Nc2cccc3nsnc23)ccc2ccccc12", "inhibition": "-15.3%"}
{"compound": "COC(=O)c1sc(=S)n(-c2ccccc2)c1N", "inhibition": "3.7%"}
{"compound": "Cc1ccc(C)c(N2CCN(S(=O)(=O)c3ccc4c(c3)oc(=O)n4C)CC2)c1", "inhibition": "88.4% (active)"}
{"compound": "O=[N+]([O-])c1ccccc1OCCCCN1CCCCC1", "inhibition": "-4%"}
{"compound": "Cc1cc(C)cc(OCc2nnc(SCC(=O)Nc3ccccc3)o2)c1", "inhibition": "-3%"}
{"compound": "Oc1ccccc1/C=N/n1c(-c2cccs2)n[nH]c1=S", "inhibition": "0.5%"}
{"compound": "CCCc1nnc(NC(=O)c2cccs2)s1", "inhibition": "14.9%"}
{"compound": "CCC(=O)Nc1ccc2c(c1)nc(CCN1CCN(C)CC1)n2C", "inhibition": "0.1%"}
{"compound": "Cc1ccc(-c2nc(CS(=O)CC(=O)NC3CCCC3)c(C)o2)cc1", "note": "(stereo not given)", "inhibition": "53% (active)"}
{"compound": "O=S(=O)(O)CCN1CCOCC1", "inhibition": "1.4%"}
{"compound": "COc1ccc(Cl)cc1NC(=O)CN(C)C(=O)CNC(=O)C12CC3CC(CC(C3)C1)C2", "inhibition": "44.8%"}
{"compound": "O=C(c1cccc(F)c1)N1CCN(c2ccc([N+](=O)[O-])c(N3CCCCC3)c2)CC1", "inhibition": "80.7% (active)"}
{"compound": "COc1ccccc1NC(=O)CN1CCN(S(=O)(=O)c2ccc(Br)cc2)CC1", "inhibition": "-0.8%"}
{"compound": "Cc1nnc(NC(=O)Nc2ccc(Cl)c(Cl)c2)s1", "inhibition": "48.4%"}
{"compound": "CC1CCCC(NC(=O)CN2CCN(Cc3ccc(Cl)cc3)C2=O)C1C", "note": "(stereo not given)", "inhibition": "15.9%"}
{"compound": "O=C(CNC(=O)c1ccccc1)NCC(=O)OCc1ccc(Cl)cc1", "inhibition": "4.4%"}
{"compound": "CCOc1cc2[nH]c(=S)n(Cc3ccc(C(=O)NCCOC)cc3)c(=O)c2cc1OCC", "inhibition": "-7.8%"}
{"compound": "COC(=O)CNC(=O)c1ccc2c(c1)S(=O)(=O)c1ccccc1C2=O", "inhibition": "-14.1%"}
{"compound": "COc1ccc(-c2csc3nc(-c4ccccc4F)oc(=O)c23)cc1OC", "inhibition": "-1.8%"}
{"compound": "CC1=NCCN1S(=O)(=O)c1ccc(Br)c(C)c1", "inhibition": "-80.5%"}
{"compound": "CCOc1ccc(NC(=O)Nc2ccc(N(C)C(C)=O)cc2)cc1", "inhibition": "-6.3%"}
{"compound": "C[C@H](NC(=O)OC(C)(C)C)c1nnc(SCC(=O)Nc2ccc(Br)cc2)o1", "inhibition": "50.7% (active)"}
{"compound": "Cc1noc(/C=C/c2ccco2)c1S(=O)(=O)N1CCC(C(=O)N2CCc3ccccc32)CC1", "inhibition": "76.9% (active)"}
{"compound": "O=C(Nc1nnc(C2CC2)s1)c1ccccn1", "inhibition": "-32.1%"}
{"compound": "COc1ccc(C(=O)Nc2ccccc2C(=O)N/N=C/c2ccc(O)c(OC)c2)cc1", "inhibition": "73.4% (active)"}
{"compound": "CCC12CN3CC(CC)(CN(C1)C31C(=O)N(C)c3ccc(C)cc31)C2=O", "note": "(stereo not given)", "inhibition": "3.6%"}
{"compound": "O=C(c1cccs1)N1CCC(c2nc3ccccc3s2)CC1", "inhibition": "60.9% (active)"}
{"compound": "Cc1cccc(NC(=O)c2cc(N3C(=O)CCC3=O)ccc2Cl)n1", "inhibition": "20.2%"}
{"compound": "CCOC(=O)C1=C(C)NC2=C(C(=O)CC(C)(C)C2)C1c1ccsc1", "note": "(stereo not given)", "inhibition": "39.8%"}
{"compound": "COc1ccccc1OCc1nc2ccccc2s1", "inhibition": "51.7% (active)"}
{"compound": "COc1ncnc2c1N=C1CC(C)(C)CC(N)=C1S2", "inhibition": "1.2%"}
{"compound": "CCOC(=O)CSC1=C(C#N)C(c2ccco2)C(C(=O)OCc2ccccc2)=C(C)N1", "note": "(stereo not given)", "inhibition": "95.5% (active)"}
{"compound": "CSc1ccc(Cl)c(C(=O)OCC(=O)N2CC(C)OC(C)C2)c1", "note": "(stereo not given)", "inhibition": "-24.7%"}
{"compound": "O=C(Oc1ccc([N+](=O)[O-])cc1)c1ccc2ccccc2n1", "inhibition": "-28.9%"}
{"compound": "CCOC(=O)CSc1nc2sc3c(c2c(=O)[nH]1)CC(C)(C)OC3", "inhibition": "15.3%"}
{"compound": "CC(=O)c1cc2c(cc1N)OCO2", "inhibition": "3.4%"}
{"compound": "O=C(c1ccc(-n2cnnn2)cc1)N1CCN(C(c2ccccc2)c2ccccc2)CC1", "inhibition": "83.4% (active)"}
{"compound": "COc1ccc(N2CCN(Cc3ccc(Br)s3)CC2)cc1", "inhibition": "78.3% (active)"}
{"compound": "COc1ccc(N(CC(=O)NC(C)(C)C)C(=O)c2ccco2)cc1", "inhibition": "9.6%"}
{"compound": "O=C(CSc1nc(-c2ccco2)cc(C(F)(F)F)n1)N1CCc2ccccc2C1", "inhibition": "45.8%"}
{"compound": "Cc1cc(N2CCCC2)n2nc(C)c(-c3ccccc3)c2n1", "inhibition": "-22.5%"}
{"compound": "CCOC(=O)c1cccc(NC(=O)CCc2c(C)nc3ncnn3c2C)c1", "inhibition": "15.2%"}
{"compound": "O=C(Nc1cc(N2CCOCC2)ncn1)NC1(C(F)(F)F)Oc2ccc(Cl)cc2O1", "note": "(stereo not given)", "inhibition": "21.6%"}
{"compound": "Cc1ccccc1NC(=O)c1cnn(-c2ccccc2)c1NC(=O)c1ccco1", "inhibition": "1.2%"}
{"compound": "CC(=O)c1ccc(Cc2ncc(C(F)(F)F)cc2Cl)s1", "inhibition": "-2.6%"}
{"compound": "CSc1nc2ccc(S(=O)(=O)N3CCc4ccccc43)cc2s1", "inhibition": "15.3%"}
{"compound": "O=C(CSCc1ccccc1Cl)NNC(=O)c1ccccc1", "inhibition": "-1.6%"}
{"compound": "O=C(O)C1CCCN(S(=O)(=O)c2cccc3cccnc23)C1", "note": "(stereo not given)", "inhibition": "-20.2%"}
{"compound": "CCC(C)N1C(=O)S/C(=C/c2ccc(Sc3nc4ccccc4[nH]3)o2)C1=O", "note": "(stereo not given)", "inhibition": "60% (active)"}
{"compound": "Cc1cc(NC(=O)Nc2ccccc2)n(-c2ccccc2)n1", "inhibition": "14.5%"}
{"compound": "O=C(CCCN1C(=O)c2cccc3cccc(c23)C1=O)N1CCN(Cc2ccc3c(c2)OCO3)CC1", "inhibition": "-138%"}
{"compound": "O=C1[C@@H]2C(Cc3ccc(O)cc3)NC3(C(=O)Nc4ccc(F)cc43)[C@@H]2C(=O)N1c1ccc(F)cc1", "note": "(stereo not given in full)", "inhibition": "50.6% (active)"}
{"compound": "CCOC(=O)c1nn(-c2cccc(C)c2)cc1C(=O)c1ccccc1", "inhibition": "33.5%"}
{"compound": "Cc1cccc(NC(=O)COc2ccc(Br)cc2C)n1", "inhibition": "-11%"}
{"compound": "CC(Sc1nncn1C)C(=O)Nc1ccccc1-c1ccccc1", "note": "(stereo not given)", "inhibition": "15.8%"}
{"compound": "CN(C)S(=O)(=O)c1ccc(N2CCCC2)c(C(=O)NCc2ccccc2)c1", "inhibition": "59.9% (active)"}
{"compound": "O=C(CCSc1ccccc1)NCCSc1ccccn1", "inhibition": "41.7%"}
{"compound": "CSC1=N/C(=C\\c2ccc3c(c2)OCO3)C(=O)S1", "inhibition": "1.7%"}
{"compound": "CCOC(=O)c1sc(=S)n2c1[nH]c(=O)c1ccc(C(=O)OC)cc12", "inhibition": "42.1%"}
{"compound": "CCOC(=O)C1=C(CSc2nnnn2C)N(C)C(=O)NC1c1ccccc1", "note": "(stereo not given)", "inhibition": "-20.4%"}
{"compound": "O=C(Cn1nnc(-c2ccccc2)n1)NCc1ccccc1", "inhibition": "-11.3%"}
{"compound": "CN(C)CCCn1c(N)c(C#N)c2nc(C#N)c(C#N)nc21", "inhibition": "-11.9%"}
{"compound": "COC(=O)c1ccccc1NC(=O)CSc1ccccn1", "inhibition": "-10.9%"}
{"compound": "Cc1ccc(N2CCN(c3ccc(C)cc3)C2c2ccccn2)cc1", "inhibition": "1.3%"}
{"compound": "CSCCC(NC(=O)COc1ccccc1)C(=O)OCC(=O)c1cc2ccccc2o1", "note": "(stereo not given)", "inhibition": "43.3%"}
{"compound": "COc1cccc(N2CCN(C(=O)C3CCCN(S(=O)(=O)c4cnc[nH]4)C3)CC2)c1", "note": "(stereo not given)", "inhibition": "36.6%"}
{"compound": "CC(C)(C)NC(=O)C(c1ccco1)N(Cc1ccc2c(c1)OCO2)C(=O)Cn1nnc2ccccc21", "note": "(stereo not given)", "inhibition": "16.8%"}
{"compound": "Cc1cc(NC(=O)/C=C/C(=O)N(c2ccccc2C)C(C(=O)NC2CCCC2)c2ccc(F)cc2)no1", "note": "(stereo not given)", "inhibition": "25.2%"}
{"compound": "COc1ccccc1-n1nnnc1S(=O)(=O)Cc1ccc(Cl)cc1", "inhibition": "45.6%"}
{"compound": "c1ccc2[nH]c(NCCN3CCOCC3)nc2c1", "inhibition": "-29.7%"}
{"compound": "Cc1nc(N2CCOCC2)nc2c1CCCC2", "inhibition": "-1.5%"}
{"compound": "O=C(Cn1nc(Cc2cccnc2)c2ccccc2c1=O)NCC1CCCO1", "note": "(stereo not given)", "inhibition": "21.3%"}
{"compound": "Cc1c(CCO)c(=O)[nH]n1C(=O)c1c(F)cccc1F", "inhibition": "-4.2%"}
{"compound": "NC(=O)C1(N2CCCCC2)CCN(C(=O)c2ccc(C#Cc3ccccc3)o2)CC1", "inhibition": "71.6% (active)"}
{"compound": "Cc1cccc(C(=O)Nc2ccccc2-c2nnn(CC(=O)Nc3ccc4c(c3)OCCO4)n2)c1", "inhibition": "4.2%"}
{"compound": "Nc1nc(C23CC4CC(CC(C4)C2)C3)cs1", "inhibition": "73.6% (active)"}
{"compound": "CN(C)c1ccc(CNC2C3CC4CC(C3)CC2C4)cc1", "note": "(stereo not given)", "inhibition": "4.8%"}
{"compound": "CC1CCC(NS(=O)(=O)c2ccc3c(c2)n(C)c(=O)c(=O)n3C)CC1", "note": "(stereo not given)", "inhibition": "8.5%"}
{"compound": "CCNc1nc(N)nc(Oc2ccc(OCC)nn2)n1", "inhibition": "-26.3%"}
{"compound": "COC(=O)c1ccccc1NC(=O)c1ccccc1NS(C)(=O)=O", "inhibition": "80.6% (active)"}
